Data taken from the supplement of paper PMC11001985.

Compound: C#CCNC(=O)CCSSCCC(=O)NCCc1ccc(C=O)c(C=O)c1
Assay: lysine labeling ratio R10:1 (500 µM / 50 µM probe), SILAC-ABPP in living cells; higher = lower intrinsic lysine reactivity toward the probe, active = 2 or less
Conditions: HeLa; probe concentrations 500 vs 50 µM
How it was run: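 SILAC light and heavy living HeLa cells in PBS at room temperature were labelled with 50 µM or 500 µM of an alkyne-tagged, disulfide-linked lysine probe, with forward and reverse label swaps. Mixed lysates were clicked to biotin-azide, trypsin-digested, captured on neutravidin, DTT-released, alkylated and analysed by LC-MS/MS on a TIMS-TOF Pro. R is the filtered median high-probe/low-probe MS1 peptide ratio per lysine, then the median across forward and reverse replicates. Ratios are capped at 20.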

UniProt Q01082, sequence (Q01082 whole entry): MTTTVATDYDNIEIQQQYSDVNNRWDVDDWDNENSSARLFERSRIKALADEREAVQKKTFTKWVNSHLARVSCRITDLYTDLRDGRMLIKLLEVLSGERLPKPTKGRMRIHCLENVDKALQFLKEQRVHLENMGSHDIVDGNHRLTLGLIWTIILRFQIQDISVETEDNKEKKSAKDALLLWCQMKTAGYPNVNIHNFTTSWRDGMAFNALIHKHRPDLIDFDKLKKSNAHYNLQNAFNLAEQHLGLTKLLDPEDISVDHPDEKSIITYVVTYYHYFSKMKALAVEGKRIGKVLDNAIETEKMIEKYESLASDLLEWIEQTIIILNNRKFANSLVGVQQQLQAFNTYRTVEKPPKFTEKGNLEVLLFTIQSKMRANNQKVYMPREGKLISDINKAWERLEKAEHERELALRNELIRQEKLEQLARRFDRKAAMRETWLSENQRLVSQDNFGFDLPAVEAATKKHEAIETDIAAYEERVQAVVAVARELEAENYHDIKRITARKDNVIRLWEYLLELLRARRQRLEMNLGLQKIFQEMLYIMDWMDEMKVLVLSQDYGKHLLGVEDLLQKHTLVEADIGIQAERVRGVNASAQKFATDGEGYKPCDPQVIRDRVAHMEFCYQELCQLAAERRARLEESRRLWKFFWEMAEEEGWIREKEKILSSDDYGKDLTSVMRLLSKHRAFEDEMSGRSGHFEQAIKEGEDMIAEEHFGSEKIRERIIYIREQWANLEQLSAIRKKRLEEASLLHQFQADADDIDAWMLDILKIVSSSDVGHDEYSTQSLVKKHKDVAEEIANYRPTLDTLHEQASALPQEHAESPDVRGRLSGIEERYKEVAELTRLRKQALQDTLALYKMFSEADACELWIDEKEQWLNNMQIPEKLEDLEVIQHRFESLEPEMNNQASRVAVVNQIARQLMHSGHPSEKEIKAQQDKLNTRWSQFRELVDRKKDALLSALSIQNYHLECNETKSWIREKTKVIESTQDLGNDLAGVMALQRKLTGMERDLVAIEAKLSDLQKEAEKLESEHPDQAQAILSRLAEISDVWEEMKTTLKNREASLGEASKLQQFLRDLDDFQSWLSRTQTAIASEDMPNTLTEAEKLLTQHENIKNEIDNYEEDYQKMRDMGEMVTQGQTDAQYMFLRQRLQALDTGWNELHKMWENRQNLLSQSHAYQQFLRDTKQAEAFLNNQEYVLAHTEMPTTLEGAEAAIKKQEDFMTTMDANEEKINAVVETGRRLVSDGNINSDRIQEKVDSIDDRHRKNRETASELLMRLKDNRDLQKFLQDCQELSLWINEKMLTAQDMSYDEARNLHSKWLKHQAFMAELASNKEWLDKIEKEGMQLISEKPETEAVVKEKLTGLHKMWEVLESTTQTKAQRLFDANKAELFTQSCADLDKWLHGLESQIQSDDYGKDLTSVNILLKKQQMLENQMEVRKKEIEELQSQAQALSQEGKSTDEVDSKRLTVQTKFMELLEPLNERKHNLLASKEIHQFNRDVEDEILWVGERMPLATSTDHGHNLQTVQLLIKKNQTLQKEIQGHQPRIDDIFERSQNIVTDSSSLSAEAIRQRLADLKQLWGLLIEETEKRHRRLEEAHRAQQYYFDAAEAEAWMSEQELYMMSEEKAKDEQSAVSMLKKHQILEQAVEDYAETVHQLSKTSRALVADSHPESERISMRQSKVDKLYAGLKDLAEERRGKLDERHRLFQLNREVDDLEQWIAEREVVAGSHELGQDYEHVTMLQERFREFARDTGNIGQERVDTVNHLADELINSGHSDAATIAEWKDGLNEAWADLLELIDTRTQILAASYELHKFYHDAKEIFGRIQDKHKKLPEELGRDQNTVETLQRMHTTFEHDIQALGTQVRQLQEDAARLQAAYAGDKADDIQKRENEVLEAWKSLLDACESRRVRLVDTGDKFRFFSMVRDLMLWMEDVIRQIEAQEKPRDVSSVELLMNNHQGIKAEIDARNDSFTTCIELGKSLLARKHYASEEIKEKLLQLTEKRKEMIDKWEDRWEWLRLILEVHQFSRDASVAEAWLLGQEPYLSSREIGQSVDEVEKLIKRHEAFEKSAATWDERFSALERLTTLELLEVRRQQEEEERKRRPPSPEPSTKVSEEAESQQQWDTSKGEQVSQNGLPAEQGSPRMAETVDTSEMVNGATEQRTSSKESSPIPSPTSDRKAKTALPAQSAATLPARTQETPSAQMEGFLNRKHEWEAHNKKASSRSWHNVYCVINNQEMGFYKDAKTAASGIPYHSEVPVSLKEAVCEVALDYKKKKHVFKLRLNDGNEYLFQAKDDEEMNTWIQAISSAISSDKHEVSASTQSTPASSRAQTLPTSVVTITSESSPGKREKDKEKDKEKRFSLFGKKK
UniProt P35579, sequence (P35579 whole entry): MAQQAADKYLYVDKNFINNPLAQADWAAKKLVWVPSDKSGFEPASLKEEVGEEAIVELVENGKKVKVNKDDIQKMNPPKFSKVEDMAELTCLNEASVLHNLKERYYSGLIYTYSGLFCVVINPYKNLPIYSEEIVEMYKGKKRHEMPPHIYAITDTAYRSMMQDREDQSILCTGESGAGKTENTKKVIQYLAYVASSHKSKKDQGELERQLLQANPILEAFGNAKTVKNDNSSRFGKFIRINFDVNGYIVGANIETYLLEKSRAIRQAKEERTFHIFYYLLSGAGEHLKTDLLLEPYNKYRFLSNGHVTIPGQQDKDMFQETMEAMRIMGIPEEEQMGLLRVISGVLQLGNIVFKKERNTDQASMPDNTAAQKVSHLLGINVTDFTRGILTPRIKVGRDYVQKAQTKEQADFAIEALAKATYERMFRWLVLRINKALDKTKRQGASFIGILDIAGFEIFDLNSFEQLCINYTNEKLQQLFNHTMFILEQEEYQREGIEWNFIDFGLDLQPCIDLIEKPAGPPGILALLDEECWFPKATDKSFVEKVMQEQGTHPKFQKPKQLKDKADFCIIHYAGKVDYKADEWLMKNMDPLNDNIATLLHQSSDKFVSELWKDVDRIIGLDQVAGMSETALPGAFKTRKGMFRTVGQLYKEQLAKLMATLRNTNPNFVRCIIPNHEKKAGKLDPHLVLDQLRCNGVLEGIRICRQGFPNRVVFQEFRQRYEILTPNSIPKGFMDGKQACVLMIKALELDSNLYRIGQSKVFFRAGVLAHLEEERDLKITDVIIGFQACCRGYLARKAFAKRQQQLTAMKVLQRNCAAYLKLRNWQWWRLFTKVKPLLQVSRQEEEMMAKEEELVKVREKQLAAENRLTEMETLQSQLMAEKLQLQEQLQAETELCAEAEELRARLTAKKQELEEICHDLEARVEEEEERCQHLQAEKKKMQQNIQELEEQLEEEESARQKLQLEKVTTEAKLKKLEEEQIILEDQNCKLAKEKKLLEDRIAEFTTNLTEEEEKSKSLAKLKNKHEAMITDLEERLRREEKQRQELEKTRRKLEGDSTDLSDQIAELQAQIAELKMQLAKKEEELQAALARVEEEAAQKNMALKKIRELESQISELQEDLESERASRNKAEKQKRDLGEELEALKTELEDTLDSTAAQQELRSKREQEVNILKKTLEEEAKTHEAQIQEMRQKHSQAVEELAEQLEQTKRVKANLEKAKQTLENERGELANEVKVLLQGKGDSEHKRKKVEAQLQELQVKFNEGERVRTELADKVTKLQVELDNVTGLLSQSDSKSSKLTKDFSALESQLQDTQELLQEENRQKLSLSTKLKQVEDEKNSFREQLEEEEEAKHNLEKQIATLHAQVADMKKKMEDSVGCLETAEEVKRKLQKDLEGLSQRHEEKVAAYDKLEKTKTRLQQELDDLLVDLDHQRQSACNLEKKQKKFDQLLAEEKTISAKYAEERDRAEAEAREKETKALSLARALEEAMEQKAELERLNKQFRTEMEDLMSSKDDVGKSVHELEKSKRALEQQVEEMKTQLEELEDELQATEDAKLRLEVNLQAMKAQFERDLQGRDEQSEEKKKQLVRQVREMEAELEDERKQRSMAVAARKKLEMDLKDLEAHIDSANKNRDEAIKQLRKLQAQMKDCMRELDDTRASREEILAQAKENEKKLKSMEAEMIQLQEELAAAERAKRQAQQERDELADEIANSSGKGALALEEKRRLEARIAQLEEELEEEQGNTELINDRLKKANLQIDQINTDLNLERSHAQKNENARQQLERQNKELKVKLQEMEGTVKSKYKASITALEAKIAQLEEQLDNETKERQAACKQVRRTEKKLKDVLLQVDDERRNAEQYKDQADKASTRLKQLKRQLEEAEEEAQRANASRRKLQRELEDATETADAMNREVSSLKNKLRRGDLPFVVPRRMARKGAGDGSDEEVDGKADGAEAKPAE
UniProt P07355, sequence (P07355 whole entry): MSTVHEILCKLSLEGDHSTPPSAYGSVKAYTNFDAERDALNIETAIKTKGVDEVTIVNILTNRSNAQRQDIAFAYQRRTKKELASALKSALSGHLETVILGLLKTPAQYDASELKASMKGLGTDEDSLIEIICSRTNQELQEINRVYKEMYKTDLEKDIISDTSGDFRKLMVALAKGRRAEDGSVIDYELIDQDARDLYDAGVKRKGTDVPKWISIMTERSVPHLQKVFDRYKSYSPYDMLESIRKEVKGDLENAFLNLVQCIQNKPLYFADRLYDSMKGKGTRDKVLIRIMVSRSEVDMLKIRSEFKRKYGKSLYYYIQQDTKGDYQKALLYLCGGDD
UniProt P25445, sequence (P25445 whole entry): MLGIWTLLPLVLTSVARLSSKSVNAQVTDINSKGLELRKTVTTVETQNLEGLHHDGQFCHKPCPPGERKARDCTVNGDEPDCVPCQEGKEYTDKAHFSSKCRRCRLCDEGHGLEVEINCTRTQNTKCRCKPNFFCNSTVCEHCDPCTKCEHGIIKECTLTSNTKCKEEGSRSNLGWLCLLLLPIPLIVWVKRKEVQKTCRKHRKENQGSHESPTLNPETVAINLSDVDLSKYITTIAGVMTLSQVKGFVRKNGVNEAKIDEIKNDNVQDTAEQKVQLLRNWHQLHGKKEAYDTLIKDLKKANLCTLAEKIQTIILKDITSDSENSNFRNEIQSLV

| Target | lysine labeling ratio R10:1 |
| --- | --- |
| TNKS1BP1 (lysine site: K1680) (UniProt Q9C0C2) | 2.22 (inactive) |
| LDLR (lysine site: K603) (UniProt P01130) | 1.19 (active) |
| MYH9 (lysine site: K1754) (UniProt P35579) | 3.66 (inactive) |
| RTN3 (lysine site: K998) (UniProt O95197) | 4.14 (inactive) |
| TFRC (lysine site: K585) (UniProt P02786) | 4.53 (inactive) |
| M6PR (lysine site: K44) (UniProt P20645) | 2.9 (inactive) |
| HMOX1 (lysine site: K39) (UniProt P09601) | 1.45 (active) |
| UniProt Q16181 (lysine site: K408) | 3.83 (inactive) |
| AHNAK (lysine site: K326) (UniProt Q09666) | 1.7 (active) |
| PSMC3 (lysine site: K372) (UniProt P17980) | 2.19 (inactive) |
| FAS (lysine site: K100) (UniProt P25445) | 1.44 (active) |
| UniProt P55285 (lysine site: K121) | 4.12 (inactive) |
| UniProt P60866 (lysine site: K75) | 1.91 (active) |
| ANXA2 (lysine site: K281) (UniProt P07355) | 5.78 (inactive) |
| TNPO1 (lysine site: K889) (UniProt Q92973) | 1.09 (active) |
| RPL22 (lysine site: K80) (UniProt P35268) | 2.72 (inactive) |
| MSN (lysine site: K360) (UniProt P26038) | 2.83 (inactive) |
| GPI (lysine site: K12) (UniProt P06744) | 0.867 (active) |
| EEF2 (lysine site: K407) (UniProt P13639) | 1.45 (active) |
| CFL1 (lysine site: K144) (UniProt P23528) | 3.15 (inactive) |

| Target | lysine labeling ratio R10:1 |
| --- | --- |
| CD109 (lysine site: K1105) (UniProt Q6YHK3) | 1.09 (active) |
| CD63 (lysine site: K194) (UniProt P08962) | 2.39 (inactive) |
| RPS3A (lysine site: K46) (UniProt P61247) | 3.87 (inactive) |
| SPTBN1 (lysine site: K714) (UniProt Q01082) | 2.12 (inactive) |
| PARK7 (lysine site: K188) (UniProt Q99497) | 1.98 (active) |
| FRAS1 (lysine site: K3278) (UniProt Q86XX4) | 2.1 (inactive) |
| MYH9 (lysine site: K1219) (UniProt P35579) | 2.49 (inactive) |
| UniProt Q9NYQ7 (lysine site: K2131) | 1.56 (active) |
| SLC39A10 (lysine site: K66) (UniProt Q9ULF5) | 0.9 (active) |
| SPTBN1 (lysine site: K832) (UniProt Q01082) | 2.42 (inactive) |
| HSPA8 (lysine site: K257) (UniProt P11142) | 3.1 (inactive) |
| LRPAP1 (lysine site: K65) (UniProt P30533) | 4.18 (inactive) |
| NCL (lysine site: K545) (UniProt P19338) | 3.2 (inactive) |
| EPPK1 (lysine site: K2707) (UniProt P58107) | 3.42 (inactive) |
| PLXNA2 (lysine site: K820) (UniProt O75051) | 5.38 (inactive) |
| UniProt P55145 (lysine site: K45) | 4 (inactive) |
| TKT (lysine site: K144) (UniProt P29401) | 10.4 (inactive) |
| B4GAT1 (lysine site: K60) (UniProt O43505) | 7.79 (inactive) |
| AGRN (lysine site: K1934) (UniProt O00468) | 2.08 (inactive) |
| ATP1B1 (lysine site: K277) (UniProt P05026) | 17.2 (inactive) |
